# Measurements as given in the supplement of paper PMC11732987, “Enantioselective OTUD7B fragment discovery through chemoproteomics screening and high-throughput optimisation” (Communications Chemistry, 2025).
# Unmarked numbers belong to inactive results.
# Legend:
# Test in all cases: log2 ratio of Biotin-Ahx-Ub-VS probe labelling (fragment/DMSO); higher = less target engagement (more negative = stronger competition), active = hit call of the paper (q ≤ 0.05, log2 ratio ≤ -1)
# Settings in all cases: compound concentration: 200 uM; treatment time: 3 h
# OTUD6B = target: T1, OTUD6B (UniProt Q8N6M0)
# T1 sequence (whole entry): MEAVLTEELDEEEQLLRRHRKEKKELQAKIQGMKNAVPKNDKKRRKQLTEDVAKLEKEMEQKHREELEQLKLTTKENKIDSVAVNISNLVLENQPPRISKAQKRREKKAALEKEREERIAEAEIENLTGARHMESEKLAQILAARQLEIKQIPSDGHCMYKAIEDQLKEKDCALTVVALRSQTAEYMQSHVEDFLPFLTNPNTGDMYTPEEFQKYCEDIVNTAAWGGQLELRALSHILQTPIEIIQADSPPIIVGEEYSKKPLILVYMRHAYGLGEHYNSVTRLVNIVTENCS
# In short: (§1)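 Fragment (200 µM) or vehicle was incubated for 3 h with triplicate HEK293T lysate samples of 495 µg, which were then treated with Biotin-Ahx-Ub-VS at 0.5 µM final for 1 h. Labelled DUBs were enriched on NeutrAvidin, digested with LysC and trypsin, and analysed by diaPASEF LC-MS/MS. Values are average log2 fragment/vehicle ratios from an unpaired t-test on global-median-normalised Spectronaut label-free quantities, using proteins with ≥2 unique peptides.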
# OTUD7B = target: T2, OTUD7B (UniProt Q6GQQ9)
# T2 sequence (whole entry): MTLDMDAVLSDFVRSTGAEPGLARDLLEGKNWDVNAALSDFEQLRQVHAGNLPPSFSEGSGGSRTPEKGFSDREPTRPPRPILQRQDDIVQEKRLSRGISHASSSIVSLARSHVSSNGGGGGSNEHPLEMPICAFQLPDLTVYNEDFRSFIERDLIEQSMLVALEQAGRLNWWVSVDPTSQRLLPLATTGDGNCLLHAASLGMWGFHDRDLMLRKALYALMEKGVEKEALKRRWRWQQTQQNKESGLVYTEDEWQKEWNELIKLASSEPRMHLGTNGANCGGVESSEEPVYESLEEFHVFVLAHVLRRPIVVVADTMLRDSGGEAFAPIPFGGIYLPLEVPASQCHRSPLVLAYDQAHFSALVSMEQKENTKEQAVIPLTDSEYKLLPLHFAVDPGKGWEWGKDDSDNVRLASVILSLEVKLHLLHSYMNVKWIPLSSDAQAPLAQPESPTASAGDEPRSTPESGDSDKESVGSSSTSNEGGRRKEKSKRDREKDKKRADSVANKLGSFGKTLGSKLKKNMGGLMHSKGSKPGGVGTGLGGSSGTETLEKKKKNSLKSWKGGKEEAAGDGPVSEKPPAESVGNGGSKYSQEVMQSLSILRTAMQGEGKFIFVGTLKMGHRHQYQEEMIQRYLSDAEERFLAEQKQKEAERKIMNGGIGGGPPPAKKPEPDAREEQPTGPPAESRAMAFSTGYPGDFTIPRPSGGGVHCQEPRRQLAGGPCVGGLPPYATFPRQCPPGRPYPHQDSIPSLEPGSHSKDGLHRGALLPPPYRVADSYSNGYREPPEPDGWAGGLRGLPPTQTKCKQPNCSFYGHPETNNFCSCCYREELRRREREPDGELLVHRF
# In short: as §1
# PRPF8 = PRPF8 (UniProt Q6P2Q9)
# In short: as §1
# PSMD7 = target: T3, PSMD7 (UniProt P51665)
# T3 sequence (whole entry): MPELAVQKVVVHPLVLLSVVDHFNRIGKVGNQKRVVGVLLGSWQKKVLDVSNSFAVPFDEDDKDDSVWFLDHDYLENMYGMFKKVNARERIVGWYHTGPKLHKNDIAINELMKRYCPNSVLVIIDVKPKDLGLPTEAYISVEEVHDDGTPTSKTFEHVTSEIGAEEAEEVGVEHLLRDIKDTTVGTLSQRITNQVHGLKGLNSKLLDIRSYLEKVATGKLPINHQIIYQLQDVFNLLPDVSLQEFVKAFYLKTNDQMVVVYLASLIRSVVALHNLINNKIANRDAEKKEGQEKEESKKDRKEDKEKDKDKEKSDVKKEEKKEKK
# In short: as §1
# UCHL1 = UCHL1 (UniProt P09936)
# In short: as §1
# UCHL3 = target: T4, UCHL3 (UniProt P15374)
# T4 sequence (whole entry): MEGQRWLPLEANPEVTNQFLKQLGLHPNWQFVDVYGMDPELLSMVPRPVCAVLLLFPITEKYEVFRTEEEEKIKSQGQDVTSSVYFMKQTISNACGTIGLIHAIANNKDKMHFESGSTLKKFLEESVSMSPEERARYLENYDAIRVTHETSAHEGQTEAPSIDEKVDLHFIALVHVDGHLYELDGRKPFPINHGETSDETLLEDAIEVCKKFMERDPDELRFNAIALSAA
# In short: as §1
# UCHL5 = target: T5, UCHL5 (UniProt Q9Y5K5)
# T5 sequence (whole entry): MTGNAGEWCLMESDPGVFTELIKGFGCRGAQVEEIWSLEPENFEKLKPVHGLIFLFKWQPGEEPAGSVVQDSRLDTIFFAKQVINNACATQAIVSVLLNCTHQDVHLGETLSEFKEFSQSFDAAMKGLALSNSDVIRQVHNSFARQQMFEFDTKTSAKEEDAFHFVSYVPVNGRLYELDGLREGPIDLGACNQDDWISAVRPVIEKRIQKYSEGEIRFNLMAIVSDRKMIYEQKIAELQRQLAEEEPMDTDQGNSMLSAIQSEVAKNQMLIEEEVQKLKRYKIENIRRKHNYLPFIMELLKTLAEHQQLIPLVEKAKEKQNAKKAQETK
# In short: as §1
# USP10 = USP10 (UniProt Q14694)
# In short: as §1
# USP15 = target: T6, USP15 (UniProt Q9Y4E8)
# T6 sequence (whole entry): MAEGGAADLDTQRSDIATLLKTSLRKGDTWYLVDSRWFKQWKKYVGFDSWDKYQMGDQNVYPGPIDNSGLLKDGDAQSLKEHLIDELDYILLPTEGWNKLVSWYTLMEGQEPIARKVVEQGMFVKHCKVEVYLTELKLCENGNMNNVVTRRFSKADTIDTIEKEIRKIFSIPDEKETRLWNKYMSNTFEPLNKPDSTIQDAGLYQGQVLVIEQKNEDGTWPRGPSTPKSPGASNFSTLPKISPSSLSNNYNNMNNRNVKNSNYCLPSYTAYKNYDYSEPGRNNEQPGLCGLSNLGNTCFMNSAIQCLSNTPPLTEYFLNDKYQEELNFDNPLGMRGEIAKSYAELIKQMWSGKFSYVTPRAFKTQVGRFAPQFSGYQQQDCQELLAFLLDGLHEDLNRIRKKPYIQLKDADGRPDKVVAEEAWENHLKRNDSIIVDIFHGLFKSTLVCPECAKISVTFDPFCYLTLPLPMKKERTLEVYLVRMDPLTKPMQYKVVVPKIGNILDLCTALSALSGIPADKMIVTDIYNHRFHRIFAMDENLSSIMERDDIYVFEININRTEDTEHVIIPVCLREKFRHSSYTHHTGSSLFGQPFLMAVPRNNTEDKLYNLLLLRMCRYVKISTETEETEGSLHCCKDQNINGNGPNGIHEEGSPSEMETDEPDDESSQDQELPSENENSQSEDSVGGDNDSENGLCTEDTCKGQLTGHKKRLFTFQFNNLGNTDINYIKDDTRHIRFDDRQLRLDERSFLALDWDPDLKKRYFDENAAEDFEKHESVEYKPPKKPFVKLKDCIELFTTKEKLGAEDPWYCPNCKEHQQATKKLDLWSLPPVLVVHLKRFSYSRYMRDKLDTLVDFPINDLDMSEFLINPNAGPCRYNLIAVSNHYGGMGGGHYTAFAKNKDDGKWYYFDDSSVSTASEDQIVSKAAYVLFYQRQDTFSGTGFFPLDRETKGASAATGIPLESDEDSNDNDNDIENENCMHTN
# In short: as §1
# USP16 = USP16 (UniProt Q9Y5T5)
# In short: as §1
# Sequence of USP16 (Q9Y5T5 whole entry, looked up): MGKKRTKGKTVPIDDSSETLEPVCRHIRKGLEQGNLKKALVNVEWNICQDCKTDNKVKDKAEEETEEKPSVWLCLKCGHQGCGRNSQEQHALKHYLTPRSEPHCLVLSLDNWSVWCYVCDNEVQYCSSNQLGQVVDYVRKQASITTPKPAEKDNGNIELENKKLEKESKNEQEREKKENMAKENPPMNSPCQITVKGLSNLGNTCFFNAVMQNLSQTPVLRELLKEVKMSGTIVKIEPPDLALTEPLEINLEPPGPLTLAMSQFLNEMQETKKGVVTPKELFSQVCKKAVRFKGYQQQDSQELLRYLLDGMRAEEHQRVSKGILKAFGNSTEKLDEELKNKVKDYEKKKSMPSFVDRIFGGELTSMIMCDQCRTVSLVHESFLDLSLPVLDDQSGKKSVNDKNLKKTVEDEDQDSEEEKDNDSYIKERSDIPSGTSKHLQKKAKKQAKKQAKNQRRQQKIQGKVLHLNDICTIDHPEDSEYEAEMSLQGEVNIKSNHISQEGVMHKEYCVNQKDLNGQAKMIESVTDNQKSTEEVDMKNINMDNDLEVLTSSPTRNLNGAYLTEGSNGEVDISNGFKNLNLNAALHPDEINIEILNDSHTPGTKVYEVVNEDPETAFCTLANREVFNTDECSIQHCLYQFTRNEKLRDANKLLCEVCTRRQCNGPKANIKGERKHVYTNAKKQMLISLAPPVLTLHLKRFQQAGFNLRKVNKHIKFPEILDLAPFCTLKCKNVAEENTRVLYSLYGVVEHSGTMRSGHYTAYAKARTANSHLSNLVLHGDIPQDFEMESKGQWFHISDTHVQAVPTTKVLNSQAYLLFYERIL
# Sequence of UCHL1 (P09936 whole entry, looked up): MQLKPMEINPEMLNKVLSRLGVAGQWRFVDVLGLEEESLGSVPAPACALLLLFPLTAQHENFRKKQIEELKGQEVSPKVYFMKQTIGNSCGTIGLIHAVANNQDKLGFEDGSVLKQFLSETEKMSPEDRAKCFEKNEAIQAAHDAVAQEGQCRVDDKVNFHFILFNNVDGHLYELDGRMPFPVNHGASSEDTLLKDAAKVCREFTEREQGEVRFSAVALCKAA
# Sequence of USP10 (Q14694 whole entry): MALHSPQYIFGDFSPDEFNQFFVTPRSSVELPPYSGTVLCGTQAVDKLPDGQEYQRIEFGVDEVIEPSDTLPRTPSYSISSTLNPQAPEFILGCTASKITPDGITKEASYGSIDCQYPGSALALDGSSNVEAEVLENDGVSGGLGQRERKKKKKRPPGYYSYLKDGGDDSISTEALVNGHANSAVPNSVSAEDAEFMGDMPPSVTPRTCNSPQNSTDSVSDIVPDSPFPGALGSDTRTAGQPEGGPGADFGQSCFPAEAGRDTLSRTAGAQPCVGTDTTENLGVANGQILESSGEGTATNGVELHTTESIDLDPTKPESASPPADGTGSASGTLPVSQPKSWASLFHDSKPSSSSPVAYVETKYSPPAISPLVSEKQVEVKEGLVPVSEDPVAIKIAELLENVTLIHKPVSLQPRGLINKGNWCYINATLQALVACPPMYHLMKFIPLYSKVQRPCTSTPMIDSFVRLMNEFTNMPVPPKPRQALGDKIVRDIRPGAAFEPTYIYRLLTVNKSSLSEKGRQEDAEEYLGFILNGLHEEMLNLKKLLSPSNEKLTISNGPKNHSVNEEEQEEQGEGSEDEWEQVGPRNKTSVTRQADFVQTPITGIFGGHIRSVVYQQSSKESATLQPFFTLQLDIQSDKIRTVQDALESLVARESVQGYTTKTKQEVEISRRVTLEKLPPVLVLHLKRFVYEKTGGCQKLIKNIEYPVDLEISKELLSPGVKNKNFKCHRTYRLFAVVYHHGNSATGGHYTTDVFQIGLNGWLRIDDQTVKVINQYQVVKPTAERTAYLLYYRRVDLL
compound,measurement,setting,value
O=C(CCl)Nc1cc2c(cc1Cl)OCCCO2,log2 ratio of Biotin-Ahx-Ub-VS probe labelling,OTUD6B,-0.0697
same,log2 ratio of Biotin-Ahx-Ub-VS probe labelling,OTUD7B,-0.399
same,log2 ratio of Biotin-Ahx-Ub-VS probe labelling,PRPF8,0.00677
same,log2 ratio of Biotin-Ahx-Ub-VS probe labelling,PSMD7,-0.0387
same,log2 ratio of Biotin-Ahx-Ub-VS probe labelling,UCHL1,-1.39 (active)
same,log2 ratio of Biotin-Ahx-Ub-VS probe labelling,UCHL3,-0.323
same,log2 ratio of Biotin-Ahx-Ub-VS probe labelling,UCHL5,-0.0527
same,log2 ratio of Biotin-Ahx-Ub-VS probe labelling,USP10,-0.157
same,log2 ratio of Biotin-Ahx-Ub-VS probe labelling,USP15,-0.172
same,log2 ratio of Biotin-Ahx-Ub-VS probe labelling,USP16,-0.508
